Screening results deposited in PubChem BioAssay by National Center for Advancing Translational Sciences (NCATS).
Hits are enriched below; roughly 20% of the tested compounds scored in any of these assays.
Pf growth 48h – inhibits P. falciparum growth in the first generation, 48 h. P. falciparum luciferase growth in erythrocytes, 48 h. Potency, µM (top dose mostly 28.7 µM), inactives show at the highest dose activity change, negative = inhibition, most hits filed as inhibitors. 310,000 tested, 5.9% active; note: potency is the fitted concentration of half-maximal effect; % is set by controls: 0 for no effect and ±100 for the full control effect
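Compounds are pin-transferred into medium, infected erythrocytes (2% hematocrit, 0.1% parasitemia final) are added, and plates sit one parasite generation at 37 C in 5% CO2. Detection reagent is then added and luminescence measured.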
HCMV antiviral – human cytomegalovirus inhibition. HFF cells, HCMV-luciferase reporter, 72 h; hits give low values. activity change, negative = inhibition, % at 57.5 µM. 410,000 tested, 4.5% active; in the data active = activity change below about -60%; inconclusive = no clear call, values can overlap the other calls; inactive = above about -39%; note: % is set by controls: 0 for no effect and ±100 for the full control effect
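HFF cells seeded 16 h at 37C, treated with compounds, infected with luciferase-reporter HCMV at MOI 1 PFU/cell; luciferase read at 72 h post infection, normalized to buffer-only and Salinomycin controls.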
Pf growth 96h – inhibits malaria parasite growth, 96 h; P. falciparum luciferase reporter growth, 96 h; Potency, µM (doses to about 28.7 µM), without a hit: at the top dose activity change, negative = inhibition, hits mostly inhibitors; 320,000 tested, 6.9% active; AID 504834; note: potency is the fitted concentration of half-maximal effect; % is set by controls: 0 for no effect and ±100 for the full control effect
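Readout is luminescence from an integrated firefly luciferase in P. falciparum. Red cells, 2% hematocrit and 0.05% parasitemia final, were cultured with compound through two parasite generations (96 hours) at 37 C, 5% CO2.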
Cycloheximide cs – counter-screen hit for Shiga toxin inhibitors, cycloheximide; cell reporter, cycloheximide protein synthesis inhibition counterscreen; 300,000 tested, 12% active; AID 2314; max response, %; in the data active = max response mostly above about 13%, no sharp cut-off; inactive = mostly below about 14%; note: read at 38.3 µM for the half of the compounds with a filed dose; 0% is about no effect
Shiga inhibitor – blocks Shiga toxin action in Vero cells; Vero cells, Shiga toxin protein synthesis inhibition reporter; inhibition, % at 38.7 µM; 290,000 tested, 9.2% active; AID 2315; in the data active = inhibition mostly above about 28%, no sharp cut-off; inactive = mostly below about 43%; note: 0% is about no effect
* hit, by the source's call; [ ] = another dose, or the depositor's remark. Unless noted, calls come from the whole dose curve; as a rule, active = well fitted inhibition curve with a large enough effect; inconclusive = small, poorly fitted or top-dose-only effect, or another doubt; inactive = no such curve, though single readings can be large or run the other way.

Results for Cc1cc(C)n(-c2ccc(NC(=O)C3CCCCN3Cc3cccc4c3OCO4)cc2)n1 (configuration not stated) ?
Pf growth 48h: 20%; HCMV antiviral: -20; Pf growth 96h: 17%; Cycloheximide cs: 10; Shiga inhibitor: -7

What do the screens show for `NNc1ccc(Cl)nn1`?
Pf growth 48h: -18%; HCMV antiviral: 0; Pf growth 96h: inconclusive; Cycloheximide cs: 22*; Shiga inhibitor: 24

Results for Cc1cc(-c2cn3ccccc3n2)c(C)n1-c1ccccc1 ?
Pf growth 48h: -58%; HCMV antiviral: 11; Pf growth 96h: inconclusive; Cycloheximide cs: 48*; Shiga inhibitor: 64*

Results for C[C@H]([C@H](C)N1CC(=O)NC(=O)C1)N1CC(=O)NC(=O)C1 ?
Cycloheximide cs: -5; Shiga inhibitor: 16

How did COc1ccc(CCNC(=O)CCc2c(C)nc3c4c(C)cc(C)nc4nn3c2C)cc1OC do in these assays?
HCMV antiviral: 1

Results for CCOC(=O)C1=C(Nc2ccc(C)cc2)CC(C)(O)C(C(=O)OCC)C1c1ccccc1 (configuration not stated) ?
Pf growth 48h: 12µM*; HCMV antiviral: 71; Pf growth 96h: 13µM*; Cycloheximide cs: 7; Shiga inhibitor: -9

What do the screens show for `C#CCn1c(=NC(=O)c2cccs2)sc2cccc(OC)c21`?
HCMV antiviral: -98*; Pf growth 96h: inconclusive; Cycloheximide cs: 24; Shiga inhibitor: 99

What do the screens show for `CCCCOc1ccc(S(=O)(=O)NC(=O)C2(C)CCN2C(=O)c2c(C)noc2C)cc1` (configuration not stated)?
HCMV antiviral: 2

What do the screens show for `COc1ccc(C)cc1S(=O)(=O)N1CCN(C)CC1c1ccccc1` (configuration not stated)?
Pf growth 48h: -7%; HCMV antiviral: -10; Pf growth 96h: -12%

Results for CN1CCN(CCCNc2nc3ccccc3c3nc(-c4ccccc4)nn23)CC1 ?
HCMV antiviral: 49

What do the screens show for `CC1=CCC[C@H]2[C@H](C1)C(=O)C[C@@H](C)[C@]2(C)CC/C(=C/CO)CO`?
HCMV antiviral: 16

Results for Cc1ccc(C)c(Nc2nnc(-c3ccc(C)c(S(=O)(=O)NCC4CCCO4)c3)c3ccccc23)c1 (configuration not stated) ?
HCMV antiviral: -104*

Results for Cc1c2ccccc2c(C)c2c1ccc1ccccc12 ?
Pf growth 48h: 0.93µM*; HCMV antiviral: 6; Pf growth 96h: 0.66µM*

How did COc1ccc(-c2nc(CNC(=O)Nc3ccccc3)c(C)o2)c(OC)c1 do in these assays?
HCMV antiviral: 10

Results for Cc1cc[n+](-c2[nH]c(=O)sc2/C=N/N=C(\[O-])c2ccccc2)cc1 ?
Pf growth 48h: -28%; HCMV antiviral: -4; Pf growth 96h: 52%; Cycloheximide cs: 49*; Shiga inhibitor: 68*

How did Cc1cc(C(=O)Cn2nnc3ccccc3c2=O)c(C)n1-c1ccccc1F do in these assays?
Pf growth 48h: 258%; HCMV antiviral: -87*; Cycloheximide cs: 46*; Shiga inhibitor: 29

Results for Cc1cc(C)nc(SCC(=O)Nc2ccccc2[N+](=O)[O-])n1 ?
Pf growth 48h: 17%; HCMV antiviral: 33; Pf growth 96h: 30%; Cycloheximide cs: -4; Shiga inhibitor: -15

Results for CCOC(=O)c1[nH]c2ccccc2c1NC(=O)c1ccc(S(=O)(=O)N(C)C)cc1 ?
Pf growth 48h: 10µM*; HCMV antiviral: 1; Pf growth 96h: 10µM*; Cycloheximide cs: -4; Shiga inhibitor: -20

What do the screens show for `COc1ccc(CN(C)CC2CCCN(CCc3ccc(Cl)cc3)C2)cc1OC` (configuration not stated)?
Pf growth 48h: inconclusive; HCMV antiviral: 43; Pf growth 96h: -10%; Cycloheximide cs: -3; Shiga inhibitor: -19

What do the screens show for `CCCN1C(=O)c2[nH]nc(-c3ccc(F)cc3)c2C1c1ccc(O)c(OCC)c1` (configuration not stated)?
HCMV antiviral: 24

How did O=C(CCC1CCCC1)N1CCc2c([nH]c3ccccc23)C1c1ccc(F)cc1 (configuration not stated) do in these assays?
HCMV antiviral: -84*

How did COc1ccc(CC(=O)Nc2cccc(-c3nnc(-c4ccccc4)o3)c2)cc1OC do in these assays?
Pf growth 48h: inconclusive; HCMV antiviral: inconclusive; Cycloheximide cs: 49*; Shiga inhibitor: 96*

Results for Cc1cc(C)n(CCNC(=O)c2cc(COc3ccc(F)cc3Cl)on2)n1 ?
Pf growth 48h: -9%; HCMV antiviral: 10; Pf growth 96h: 30%; Cycloheximide cs: 4; Shiga inhibitor: 3

How did COc1ccccc1CC(=O)N1CCCC1 do in these assays?
Pf growth 48h: 9%; HCMV antiviral: -7; Pf growth 96h: 5%; Cycloheximide cs: -2; Shiga inhibitor: -13

How did CCOC(=O)C1=NOC2(C1)C(=O)Nc1c(Cl)cccc12 (configuration not stated) do in these assays?
HCMV antiviral: 76

How did Cc1ccc(NC(=O)NCc2cccn2C)cc1C do in these assays?
Pf growth 48h: -6%[0.00184 µM]; HCMV antiviral: 138; Pf growth 96h: 9%; Cycloheximide cs: 18*; Shiga inhibitor: 59*

How did O=C(Nc1cccc2ccccc12)c1cccc(F)c1 do in these assays?
Pf growth 48h: 42%; HCMV antiviral: 30; Pf growth 96h: -3%; Cycloheximide cs: 7; Shiga inhibitor: 28

How did O=C(c1cc(COc2ccc(F)cc2Cl)on1)N1CCN(c2cnccn2)CC1 do in these assays?
Pf growth 48h: 4%; HCMV antiviral: inconclusive; Pf growth 96h: inconclusive; Cycloheximide cs: 1; Shiga inhibitor: 1

Results for CN(C)c1ccc(NC2=C(Cl)C(=O)c3ccccc3C2=O)cc1 ?
Pf growth 48h: 134%; HCMV antiviral: -97*; Pf growth 96h: 18%; Cycloheximide cs: 51*; Shiga inhibitor: 69*

How did CCc1oc2ccccc2c1C(=O)c1cc(I)c(O)c(I)c1 do in these assays?
Pf growth 48h: -15%; Pf growth 96h: 1.9µM*

How did Cc1ccc(NC(=O)CCn2nc(C)cc2C)c(C)c1 do in these assays?
Pf growth 48h: 0%; HCMV antiviral: 35; Pf growth 96h: 12µM*; Cycloheximide cs: 8; Shiga inhibitor: -16

What do the screens show for `Cc1cc(C)c(NC(=O)c2cc3c(nc4sccn43)s2)c(C)c1`?
Pf growth 48h: inconclusive; HCMV antiviral: inconclusive; Pf growth 96h: inconclusive; Cycloheximide cs: 0; Shiga inhibitor: -10

How did O=C(NCC1CCN(Cc2cccc(Cl)c2)CC1)C1CCCN(c2ncnc3c2nc2n3CCCCC2)C1 (configuration not stated) do in these assays?
Pf growth 48h: inconclusive; HCMV antiviral: inconclusive; Pf growth 96h: -19%; Cycloheximide cs: -4; Shiga inhibitor: 9

What do the screens show for `CCCCc1nc2cc(C(=O)N3CCCCC3CCNC(C)=O)ccc2o1` (configuration not stated)?
Pf growth 48h: 0%; HCMV antiviral: inconclusive; Pf growth 96h: -7%; Cycloheximide cs: 2; Shiga inhibitor: 4
